Test results reported in ChEMBL document CHEMBL4513146, “CO-ADD screening of Karazin Kharkiv National University (Ukraine) compounds”.
Potency and affinity values are given separately.

System: Klebsiella pneumoniae
Conditions: Concentration 32 ug.mL-1;; ASSAY_TEST Inhibition of Bacterial Growth; detection method Absorption (OD600); MEDIA CAMHB; plate type 384well; NBS; CORNING #3640; time 18 hr

SMILES | Inhibition
Cc1cc2nn(CC(=O)Nc3ccc(F)cc3Cl)c(=O)n2c(Nc2ccccc2C)n1 | 1.95%
O=C(Cn1nc2c(Oc3ccccc3)nccn2c1=O)Nc1ccc2c(c1)OCCO2 | 6.43%
O=C(Cn1nc2c3sc(N4CCCC4)nc3ncn2c1=O)Nc1ccc(F)c(Cl)c1 | 20.21%
CCCCN(CC)c1ccc2nnc(CCc3nc(-c4ccc(Br)cc4)no3)n2n1 | 10.38%
O=C(Cn1nc2c(Oc3ccccc3)nccn2c1=O)Nc1cc(F)ccc1F | -4.08%
COc1ccc(NC(=O)Cn2nc3c(N4CCOCC4)nccn3c2=O)c(OC)c1 | 20.77%
CC(C)CCn1c(=O)c2sccc2n2c(=O)n(Cc3c(F)cccc3Cl)nc12 | 12.18%
O=C(Cn1nc2c3sc(N4CCCC4)nc3ncn2c1=O)Nc1ccccc1Cl | 7.88%
N#CCSc1nnc2c(=O)n(-c3ccc(Br)cc3)ccn12 | 12.03%
Cc1cccc(NC(=O)Cn2nc3c4cc(-c5ccc(Cl)cc5)nn4ccn3c2=O)c1C | 3.93%
C=Cc1ccc(CN(c2ccc(CC)cc2)S(=O)(=O)c2cccn3c(C)nnc23)cc1 | 2.48%
CCc1nnc2c(S(=O)(=O)N(Cc3cccc(OC)c3)c3ccccc3)cccn12 | 11.28%
CC(C)NC(=O)CSc1nnc2c(=O)n(Cc3ccc(F)cc3)ccn12 | 4.17%
COc1cccc(-n2ccn3c(SCC(=O)NCc4ccc(C)cc4)nnc3c2=O)c1 | 8.21%
O=c1c2sccc2n2c(=O)n(Cc3ccc(F)cc3)nc2n1Cc1cccs1 | 10.32%
